PubChem BioAssay
For part of these data: Entries with a potency or affinity are not part of this list. Calls of active or inactive are those of the source. Unless noted, no rule for the calls is given here.

Experiments:
[1] = antimalarial activity against Dd2 strain (AID 2302;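 active = growth inhibition above 50% at the single 2 µM test dose, taken to imply half-maximal potency below 2 µM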;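 also: 0% = DMSO untreated growth and 100% = chloroquine plus artemisinin killed control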); conditions: P. falciparum Dd2 in RBCs, LDH growth readout, 72 h; at 2 µM; stronger effect = higher value
[2] = human hepatoma cell viability loss – ATP luminescence, cytotoxicity control for P. falciparum antimalarial project, primary screen (AID 2303;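 active = inhibition above 50%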;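 also: 0% = DMSO wells and 100% = digitonin-killed cells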); conditions: HepG2 viability, 24-48 h, at 10 µM, stronger effect = higher value
[3] = biological target: L-lactate dehydrogenase (Plasmodium falciparum (isolate CDC / Honduras)) (UniProt Q27743); experiment: PfLDH activity inhibition – cell lysate, 3D7 strain, counter-screen for P. falciparum growth inhibition project (AID 2304);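 also: 0% = vehicle and 100% = reference inhibitor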; conditions: P. falciparum 3D7 crude extract, LDH APAD/NBT absorbance; at 2 µM; stronger effect = higher value
[4] = inhibition of 3D7 malaria parasite growth – strain 3D7 (AID 2306);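 also: 0% = DMSO wells and 100% = chloroquine plus artemisinin control wells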; conditions: P. falciparum 3D7 erythrocytic growth, LDH absorbance, 72 h; at 2 µM; stronger effect = higher value
[5] = biological target: Calcium-dependent protein kinase 1 (Plasmodium falciparum (isolate 3D7)) (UniProt P62344); experiment: PfCDPK1 kinase inhibitors, biochemical, TCAMS library (AID 1159585; cut-off not given, nearly all actives have IC50 up to about 0.98 µM;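 also: inhibitors leave more ATP so luminescence rises with inhibition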); conditions: recombinant PfCDPK1, Kinase-Glo ATP depletion luminescence
[6] = biological target: Plasmodium falciparum protein kinase 6 (PK6, PF3D7_1337100) (UniProt Q8IDW1); experiment: PfPK6 kinase inhibitors, biochemical, TCAMS library (AID 1159586); conditions: recombinant PfPK6, Kinase-Glo ATP depletion luminescence
[7] = biological target: Protein kinase 7 (PK7), Plasmodium falciparum 3D7 (PF3D7_0213400) (UniProt Q7YTF7); experiment: inhibition of Plasmodium PK7 catalytic activity – biochemical, TCAMS antimalarial set, Kinase-Glo luminescence (AID 1159587); conditions: recombinant PfPK7, Kinase-Glo ATP depletion luminescence
[8] = biological target: Calcium-dependent protein kinase 4 (Plasmodium falciparum (isolate 3D7)) (UniProt Q8IBS5); experiment: PfCDPK4 kinase inhibitors, biochemical, TCAMS library (AID 1159588; cut-off not given, nearly all actives have IC50 up to about 0.91 µM); conditions: recombinant PfCDPK4, Kinase-Glo ATP depletion luminescence
Chain of Calcium-dependent protein kinase 4 (Plasmodium falciparum (isolate 3D7)) (Q8IBS5 whole entry, looked up): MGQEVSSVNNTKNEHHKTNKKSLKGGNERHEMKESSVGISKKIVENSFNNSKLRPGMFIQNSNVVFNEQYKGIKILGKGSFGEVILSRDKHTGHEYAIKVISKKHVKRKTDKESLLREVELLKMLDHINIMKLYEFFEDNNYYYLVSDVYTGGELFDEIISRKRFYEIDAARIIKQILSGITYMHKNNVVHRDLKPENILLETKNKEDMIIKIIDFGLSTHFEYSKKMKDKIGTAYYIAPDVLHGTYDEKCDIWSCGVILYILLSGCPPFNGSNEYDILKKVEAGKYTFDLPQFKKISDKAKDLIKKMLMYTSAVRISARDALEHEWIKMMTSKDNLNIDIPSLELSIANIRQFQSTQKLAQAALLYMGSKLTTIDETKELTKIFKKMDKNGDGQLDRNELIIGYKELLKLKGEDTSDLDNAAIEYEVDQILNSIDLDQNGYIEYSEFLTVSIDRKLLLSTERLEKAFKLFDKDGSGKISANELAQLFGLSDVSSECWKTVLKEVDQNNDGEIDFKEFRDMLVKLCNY

Chain of Plasmodium falciparum protein kinase 6 (PK6, PF3D7_1337100) (Q8IDW1 1-305): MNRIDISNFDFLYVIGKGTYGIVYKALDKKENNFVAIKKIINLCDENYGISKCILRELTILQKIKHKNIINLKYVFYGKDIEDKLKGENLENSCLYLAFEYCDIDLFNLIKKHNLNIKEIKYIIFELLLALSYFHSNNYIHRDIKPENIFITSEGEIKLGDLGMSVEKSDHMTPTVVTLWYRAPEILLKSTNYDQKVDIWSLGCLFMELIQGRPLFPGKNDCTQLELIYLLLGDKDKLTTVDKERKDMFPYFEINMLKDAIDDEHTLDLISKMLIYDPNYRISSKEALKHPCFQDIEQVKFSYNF
Chain of Calcium-dependent protein kinase 1 (Plasmodium falciparum (isolate 3D7)) (P62344 whole entry, looked up): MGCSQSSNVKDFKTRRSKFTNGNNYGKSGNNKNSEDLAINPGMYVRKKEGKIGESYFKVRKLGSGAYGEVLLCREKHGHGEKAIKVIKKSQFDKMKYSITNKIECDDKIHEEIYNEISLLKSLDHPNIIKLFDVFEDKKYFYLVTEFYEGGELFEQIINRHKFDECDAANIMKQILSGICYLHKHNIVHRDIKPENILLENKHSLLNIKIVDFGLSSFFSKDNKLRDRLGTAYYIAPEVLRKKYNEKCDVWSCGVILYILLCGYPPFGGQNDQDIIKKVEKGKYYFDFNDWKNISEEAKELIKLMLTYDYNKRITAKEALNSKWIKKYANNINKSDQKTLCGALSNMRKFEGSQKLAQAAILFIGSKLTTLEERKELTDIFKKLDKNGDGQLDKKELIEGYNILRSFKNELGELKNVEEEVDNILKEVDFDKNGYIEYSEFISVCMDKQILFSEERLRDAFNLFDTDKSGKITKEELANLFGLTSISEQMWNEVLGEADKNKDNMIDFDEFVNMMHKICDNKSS
Chain of L-lactate dehydrogenase (Plasmodium falciparum (isolate CDC / Honduras)) (Q27743 whole entry, looked up): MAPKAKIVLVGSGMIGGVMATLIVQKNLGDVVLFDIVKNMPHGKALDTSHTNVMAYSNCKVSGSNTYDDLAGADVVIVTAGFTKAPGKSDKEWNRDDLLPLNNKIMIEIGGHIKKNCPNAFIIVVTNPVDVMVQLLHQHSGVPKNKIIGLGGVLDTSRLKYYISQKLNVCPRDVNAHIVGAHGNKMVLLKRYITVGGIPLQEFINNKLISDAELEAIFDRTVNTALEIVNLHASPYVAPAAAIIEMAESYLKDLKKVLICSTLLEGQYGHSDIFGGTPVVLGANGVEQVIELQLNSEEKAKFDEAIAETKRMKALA
Chain of Protein kinase 7 (PK7), Plasmodium falciparum 3D7 (PF3D7_0213400) (Q7YTF7 1-343): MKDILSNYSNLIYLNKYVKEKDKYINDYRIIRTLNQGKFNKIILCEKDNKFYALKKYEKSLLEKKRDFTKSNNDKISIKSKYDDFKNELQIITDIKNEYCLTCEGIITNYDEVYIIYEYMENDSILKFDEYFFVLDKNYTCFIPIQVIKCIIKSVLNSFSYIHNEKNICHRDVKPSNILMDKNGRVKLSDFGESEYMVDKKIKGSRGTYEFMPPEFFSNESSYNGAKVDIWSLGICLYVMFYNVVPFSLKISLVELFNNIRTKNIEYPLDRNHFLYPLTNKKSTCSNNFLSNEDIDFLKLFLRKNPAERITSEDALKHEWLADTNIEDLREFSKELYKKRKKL

CN1CCc2cc(NC(=O)c3cc4ccccc4s3)cc(-c3ccccc3)c2CC1
active: growth inhibition [4] 91%
inactive: growth inhibition [1] 11% | inhibition [2] 20% | inhibition [3] -2% | outcome [5] | outcome [6] | outcome [7] | outcome [8]

FC(F)(F)c1ccc2nc(-c3ccc(-c4ccc(CNCC5CCCO5)cc4)cc3)[nH]c2c1 (configuration not stated)
active: growth inhibition [1] 100% | growth inhibition [4] 101%
inactive: inhibition [2] 33% | inhibition [3] -3% | outcome [5] | outcome [6] | outcome [7] | outcome [8]

CC(=O)Nc1ccc(CCNC(C)Cc2ccc(C(=O)Nc3ccc(CC(C)NCCc4cccc(Cl)c4)cc3)cc2)cc1 (configuration not stated)
active: growth inhibition [1] 84% | inhibition [2] 50% | growth inhibition [4] 100%
inactive: inhibition [3] -7% | outcome [5] | outcome [6] | outcome [7] | outcome [8]

CCCCC(=O)N(CCOC)Cc1ccc(-c2ccc(CNCCC)cn2)cc1
active: growth inhibition [1] 68% | growth inhibition [4] 99%
inactive: inhibition [2] 30% | inhibition [3] -3% | outcome [5] | outcome [6] | outcome [7] | outcome [8]

COc1c(C2CCN(CCCCNC(=O)c3ccc(-c4ccc(C#N)cc4)nc3)CC2)ccc2c1CCCC2
inactive: inhibition [3] -2% | outcome [5] | outcome [6] | outcome [7] | outcome [8]
active: growth inhibition [1] 67% | inhibition [2] 54% | growth inhibition [4] 95%

Cc1c(C)n(C2CCCCC2)c2ncnc(OC3CCN(CC(=O)NC4CC4)CC3)c12
inactive: inhibition [2] 21% | inhibition [3] -2% | outcome [5] | outcome [6] | outcome [7] | outcome [8]
active: growth inhibition [1] 72% | growth inhibition [4] 94%

Cc1cccc(CNc2nc(C)cc(N[C@@H](Cc3ccccc3)C(=O)NCc3cccc(F)c3)n2)c1
active: growth inhibition [1] 82% | growth inhibition [4] 101%
inactive: inhibition [2] 39% | inhibition [3] -2% | outcome [5] | outcome [6] | outcome [7] | outcome [8]

COc1cc(CN=C(Nc2ccc(-c3ccccc3)cc2)Nc2ccc(C#N)cc2O)cc(OC)c1
active: growth inhibition [1] 64% | growth inhibition [4] 95%
inactive: inhibition [2] -4% | inhibition [3] 5% | outcome [5] | outcome [6] | outcome [7] | outcome [8]

CC1(C)N=C(N)N=C(N)N1OCc1cccc(C#N)c1
active: inhibition [2] 57% | growth inhibition [4] 94%
inactive: growth inhibition [1] 2% | inhibition [3] 5% | outcome [5] | outcome [6] | outcome [7] | outcome [8]

COc1ccc(-n2nc(C(=O)NCCC3=CCCCC3)c3ccccc3c2=O)cc1
active: growth inhibition [1] 59% | growth inhibition [4] 94%
inactive: inhibition [2] 0% | inhibition [3] -4% | outcome [5] | outcome [6] | outcome [7] | outcome [8]

O=S(=O)(Nc1cccc(CCN2CCC(N3CCCCC3)CC2)c1)c1ccccc1C(F)(F)F
active: growth inhibition [4] 82%
inactive: growth inhibition [1] 32% | inhibition [2] 21% | inhibition [3] 1% | outcome [5] | outcome [6] | outcome [7] | outcome [8]

CCn1c(C2CCN(CCC3CCN(C(=O)/C=C/c4ccc(Cl)c(Cl)c4)CC3)CC2)nc2ccccc21
inactive: growth inhibition [1] 0% | inhibition [2] 17% | inhibition [3] 2% | outcome [5] | outcome [6] | outcome [7] | outcome [8]
active: growth inhibition [4] 86%

Nc1ccnc2ccc(OCCCCCCc3ccccc3)cc12
active: growth inhibition [1] 99% | inhibition [2] 96% | growth inhibition [4] 100%
inactive: inhibition [3] 1% | outcome [5] | outcome [6] | outcome [7] | outcome [8]

Cc1cccc(Cn2c(C(N)=O)nn(-c3ccc([N+](=O)[O-])cc3C#N)c2=S)c1
inactive: growth inhibition [1] 48% | inhibition [2] 1% | inhibition [3] 2% | outcome [5] | outcome [6] | outcome [7] | outcome [8]
active: growth inhibition [4] 101%

N#Cc1ccc(N(CCNS(=O)(=O)c2cc(Br)c(Cl)s2)Cc2ccccc2C(F)(F)F)cc1C(F)(F)F
inactive: inhibition [2] 3% | inhibition [3] -1% | outcome [5] | outcome [6] | outcome [7] | outcome [8]
active: growth inhibition [1] 57% | growth inhibition [4] 92%

Cc1ccc2c(Cl)c(C(=O)N3CC(C)OC(C)C3)sc2c1 (configuration not stated)
inactive: inhibition [2] 4% | inhibition [3] 3% | outcome [5] | outcome [6] | outcome [7] | outcome [8]
active: growth inhibition [1] 98% | growth inhibition [4] 100%

FC(F)(F)c1ccc2c(NCCc3ccccc3)ccnc2c1
inactive: growth inhibition [1] 9% | inhibition [2] 14% | inhibition [3] 0% | outcome [5] | outcome [6] | outcome [7] | outcome [8]
active: growth inhibition [4] 87%

Nc1nc2cccc3ccc4cccc1c4c32
active: growth inhibition [1] 69% | growth inhibition [4] 101%
inactive: inhibition [2] 26% | inhibition [3] -1% | outcome [5] | outcome [6] | outcome [7] | outcome [8]

Cc1noc(-c2ccc3c(c2)CCN(CCC2CCC(NC(=O)/C=C/c4cccc(Cl)c4)CC2)CC3)n1 (configuration not stated)
inactive: growth inhibition [1] 24% | inhibition [2] 37% | inhibition [3] 4% | outcome [5] | outcome [6] | outcome [7] | outcome [8]
active: growth inhibition [4] 86%

CNC(=O)c1cnc(Nc2ccc3[nH]c(=O)[nH]c3c2)nc1Nc1cccc(OC(C)C)c1
active: growth inhibition [1] 94% | growth inhibition [4] 89%
inactive: inhibition [2] 18% | inhibition [3] -8% | outcome [5] | outcome [6] | outcome [7] | outcome [8]

CN1CCN(C(C(=O)NCc2cc(Cl)cc(Cl)c2)c2ccccc2-c2ccsc2)CC1 (configuration not stated)
active: growth inhibition [1] 80% | growth inhibition [4] 95%
inactive: inhibition [2] 11% | inhibition [3] 2% | outcome [5] | outcome [6] | outcome [7] | outcome [8]

COc1ccc2ncc(F)c(CCN3CCC(NCc4cc(C)c5c(c4)OCCO5)CC3)c2n1
active: growth inhibition [1] 67% | growth inhibition [4] 100%
inactive: inhibition [2] 20% | inhibition [3] 0% | outcome [5] | outcome [6] | outcome [7] | outcome [8]

CCCCCCNC(=O)c1nn(CCN2CCC(N3CCCC3)CC2)cc1-c1ccc(Cl)c(Cl)c1
active: growth inhibition [4] 101%
inactive: growth inhibition [1] 33% | inhibition [2] 31% | inhibition [3] -2% | outcome [5] | outcome [6] | outcome [7] | outcome [8]

CC(C)(C)c1ccc(C(=O)NC2CCC(CCN3CCc4ccc(S(C)(=O)=O)cc4CC3)CC2)cc1C(F)(F)F (configuration not stated)
inactive: growth inhibition [1] 11% | inhibition [3] -8% | outcome [5] | outcome [6] | outcome [7] | outcome [8]
active: inhibition [2] 54% | growth inhibition [4] 88%

O=C(Nc1ccncc1)c1cc(C(=O)Nc2ccncc2)cc([N+](=O)[O-])c1
active: growth inhibition [1] 50% | growth inhibition [4] 100%
inactive: inhibition [2] 1% | inhibition [3] -3% | outcome [5] | outcome [6] | outcome [7] | outcome [8]

O=S1(=O)NC2(CCN(CCc3ccc(Cl)cc3)CC2)Nc2cc(F)cc(F)c21
active: growth inhibition [4] 86%
inactive: growth inhibition [1] 5% | inhibition [2] 7% | inhibition [3] -1% | outcome [5] | outcome [6] | outcome [7] | outcome [8]

CN(C(=O)/C=C/c1cc(C(F)(F)F)ccc1F)C1CCN(CCCCCNC(=O)/C=C/c2ccc(Cl)c(Cl)c2)CC1
inactive: inhibition [3] 3% | outcome [5] | outcome [6] | outcome [7] | outcome [8]
active: growth inhibition [1] 68% | inhibition [2] 71% | growth inhibition [4] 101%

Cc1cc(NC(=O)c2ccco2)ccc1OC1CCN(Cc2ccccc2)CC1
active: growth inhibition [1] 95% | growth inhibition [4] 93%
inactive: inhibition [2] 3% | inhibition [3] -9% | outcome [5] | outcome [6] | outcome [7] | outcome [8]

CN1CCN(CC(=O)Nc2ccc(-c3csc(-c4nc5ccccc5[nH]4)c3)cc2)CC1
active: growth inhibition [4] 99%
inactive: growth inhibition [1] 46% | inhibition [2] 6% | inhibition [3] -4% | outcome [5] | outcome [6] | outcome [7] | outcome [8]

C[C@H](N[C@H]1CCCc2c1[nH]c1ccc(Br)cc21)c1ccccc1
inactive: inhibition [3] 4% | outcome [5] | outcome [6] | outcome [7] | outcome [8]
active: growth inhibition [1] 95% | inhibition [2] 58% | growth inhibition [4] 96%

COc1ccc(-c2nc(NC(=O)CSc3ccccc3)sc2C)cc1
inactive: growth inhibition [1] 31% | inhibition [2] 6% | inhibition [3] 2% | outcome [5] | outcome [6] | outcome [7] | outcome [8]
active: growth inhibition [4] 94%

CCc1ccc(NC(=O)c2ccc(CN3CCCN(Cc4cccc(C)c4)CC3)cc2)cc1
inactive: growth inhibition [1] -4% | inhibition [3] 1% | outcome [5] | outcome [6] | outcome [7] | outcome [8]
active: inhibition [2] 53% | growth inhibition [4] 80%

CCOC(=O)c1ccc(N(CCCN(CCCN(c2ccc(C(=O)OCC)cc2)S(=O)(=O)c2ccc(C)cc2)CCc2ccc(O)cc2)S(=O)(=O)c2ccc(C)cc2)cc1
inactive: inhibition [2] -11% | inhibition [3] -1% | outcome [5] | outcome [6] | outcome [7] | outcome [8]
active: growth inhibition [1] 74% | growth inhibition [4] 96%

O=C(Nc1ccc(Cn2ncc(N3CCCNCC3)c(Cl)c2=O)cc1)Nc1ccc(SC(F)(F)F)cc1
inactive: inhibition [2] 9% | inhibition [3] 4% | outcome [5] | outcome [6] | outcome [7] | outcome [8]
active: growth inhibition [1] 68% | growth inhibition [4] 93%

Cn1cc(C(=O)Nc2cccc(-c3cccc(-c4nc5ccccc5[nH]4)c3)c2)n(C)c1=O
active: growth inhibition [1] 60% | growth inhibition [4] 99%
inactive: inhibition [2] 0% | inhibition [3] -6% | outcome [5] | outcome [6] | outcome [7] | outcome [8]

CC(C)C[C@H]1C(=O)N[C@H](C2Cc3ccccc3C2)C(=O)N1[C@@H](C(=O)Nc1ccccc1OCc1ccccc1)c1ccc(F)cc1F
inactive: inhibition [2] 12% | inhibition [3] 5% | outcome [5] | outcome [6] | outcome [7] | outcome [8]
active: growth inhibition [1] 67% | growth inhibition [4] 90%

COc1ccccc1C1CCN(C2CCC(NC(=O)/C=C/c3cc(C(F)(F)F)cc(C(F)(F)F)c3)CC2)CC1 (configuration not stated)
inactive: growth inhibition [1] 21% | inhibition [2] 31% | inhibition [3] -4% | outcome [5] | outcome [6] | outcome [7] | outcome [8]
active: growth inhibition [4] 92%

COc1ccc(-c2nc3c(N)nc(N)nc3nc2-c2ccccc2Cl)cc1 (tested in a mixture with another compound)
active: growth inhibition [4] 93%
inactive: growth inhibition [1] -1% | inhibition [2] 45% | inhibition [3] -2% | outcome [5] | outcome [6] | outcome [7] | outcome [8]

COc1ccc(CN2CCC(CNC(C)c3cccc4ccccc34)CC2)cc1 (configuration not stated)
inactive: growth inhibition [1] 26% | inhibition [3] -2% | outcome [5] | outcome [6] | outcome [7] | outcome [8]
active: inhibition [2] 58% | growth inhibition [4] 102%
